Screening data as filed in PubChem BioAssay.
TDP-43 yeast inh = TDP-43 toxicity inhibition in yeast. 410,000 compounds, 1.8% hits. AID 652104. Potency, µM (doses to about 46.1 µM), for inactives: top-dose growth rescue (activation), most hits filed as activators. TDP-43 expressing yeast growth rescue, BacTiter-Glo, 24 h; also: potency is read from the fitted curve at half-maximal effect; % of control where 0% means no effect; nearly all actives have a fitted effect of over 50% in size
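In this qHTS, compounds that restore growth of yeast expressing TDP-43 appear as activators. Cells (OD600=0.02, galactose medium, raffinose-pregrown) are incubated with compound 24 hr at 30 deg C and growth is quantified by BacTiter-Glo.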
Akt phos inh = Akt phosphorylation inhibition; Neuro2A IGF-stimulated pAkt S473 HTRF, 20 min; hits give low values; activity change, % for hits at 50 µM; 360,000 compounds, 0.32% hits; in the data active = activity change below about -80%; inconclusive = mostly about -51% to -80%; also: % is scaled to controls: 0 for no effect and ±100 for the full control effect
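Neuro2A cells (4,500/well, DMEM with 0.5% FBS) were treated with compound at a single 50 µM final concentration, stimulated with 6 nM IGF for 20 min at 37 °C, and lysed. Phospho-Akt Ser473 was read by HTRF as 665/615 ratio ×10^4.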
aSyn yeast inh = inhibitors of alpha-synuclein toxicity in yeast. Yeast expressing alpha-synuclein, growth rescue, BacTiter-Glo, 24 h. Potency, µM (titrated, usually from 46.1 µM), for inactives: at the highest dose growth rescue (activation), most hits filed as activators. 370,000 compounds, 0.14% hits. AID 652106; also: potency is read from the fitted curve at half-maximal effect; % of control where 0% means no effect; nearly all actives have a fitted effect of over 65% in size
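Galactose-induced alpha-syn yeast (OD600=0.02, raffinose-pregrown) + pinned cpd, 24 hr, 30 deg C; growth by BacTiter-Glo luminescence. Growth restoration scores as activation.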
Apoferritin bind = candidate novel general anesthetic via apoferritin binding | 350,000 compounds, 0.074% hits | apoferritin/1-aminoanthracene competitive binding, fluorescence | P02791 | Potency, µM (highest dose often 77.5 µM), for inactives: at the top dose activity change, negative = displacement, hits mostly inhibitors; also: potency is read from the fitted curve at half-maximal effect; % is scaled to controls: 0 for no effect and ±100 for the full control effect; nearly all actives have a fitted effect of over 20% in size
Target sequence (P02791 2-175 limits assumed): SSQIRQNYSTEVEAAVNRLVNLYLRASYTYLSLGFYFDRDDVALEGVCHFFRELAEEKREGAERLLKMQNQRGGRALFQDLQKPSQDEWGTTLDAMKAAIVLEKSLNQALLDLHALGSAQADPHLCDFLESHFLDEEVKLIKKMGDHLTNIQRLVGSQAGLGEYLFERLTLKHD
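Steps: apoferritin (10 uM) was premixed with half-saturated 1-AMA in PBS, compounds were pin-transferred, plates stood 10 min at room temperature, fluorescence was read at 380/535 nm, and curves were fitted with a Hill equation.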
CCT modulator = modulators of cytosolic chaperonin (CCT/TRiC) activity; activity change, % (no concentration beside the values), hits read low; 360,000 compounds, 0.3% hits; purified chaperonin ATPase assay, HTRF ADP detection, 30 min; in the data active = activity change below about -30%; also: % is scaled to controls: 0 for no effect and ±100 for the full control effect
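Enzyme 40 or 20 nM (batch-dependent) in Tris pH 7.4/KCl/MgCl2/DTT; cpd 76 uM single point; ATP 10 uM; 30 min 37 °C; Transcreener ADP HTRF detection, 30 min RT; ratio 665/615.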
Mito fusion act = inhibitors of mitochondrial division or activators of mitochondrial fusion. 320,000 compounds, 0.23% hits. Potency, µM (titrated, usually from 46.1 µM), for inactives: top-dose growth rescue (activation), usual class: activators. S. cerevisiae fusion-defective mutant growth rescue, CellTiterGlo 48 h; also: potency is read from the fitted curve at half-maximal effect; % of control where 0% means no effect; nearly all actives have a fitted effect of over 45% in size
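Yeast fusion mutant, YPEG (non-fermentable carbon), compound, 48 h at 37C non-permissive; CellTiterGlo added, 10 min RT, luminescence read. Rescued growth = division inhibition.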
* hit, by the source's call; i = inactive; u = inconclusive; x = no result given; [ ] = dose if it differs, or a comment. An excerpt weighted towards active compounds, which were near 2.5% of everything screened. Unless noted, calls follow the shape of the dose curve; as a rule, active = well fitted curve in the direction sought with a large enough effect; inconclusive = small, poorly fitted or top-dose-only effect, or another doubt; inactive = no such curve, though single readings can be large; an effect the other way counts as inactive or inconclusive.

SMILES | TDP-43 yeast inh | Akt phos inh | aSyn yeast inh | Apoferritin bind | CCT modulator | Mito fusion act
CCCCCCCCN1C(=O)[C@H](CC(=O)NCCCN2CCCC2=O)C[C@@]2(C(=O)OC)CC(C)(C)CC=C12 | 35µM* | i | -11% | x | x | x
O=C(O)Cc1cc2c(s1)CCCCC2 | 13µM* | i | 9% | -11% | -1 | 4%
COc1cccc(-c2cnc3c(NC=O)cc(-c4ccc(N(C)C)cc4)cn23)c1 | 20µM* | i | -9% | x | 0 | x
CC(C)CO/N=C1/[C@H]2O[C@@H]2[C@@H](O)[C@H]2[C@H]1CCn1c(=O)n(C)c(=O)n12 | x | x | x | -3%[15.3 µM] | x | x
CC(C)CC(COCc1ccc(Cl)cc1)N1CCN(C(=O)c2cccc(C(F)(F)F)c2)CCC1=O (stereo not drawn) | 20% | i | 11% | -7% | -3 | u
CCOC(=O)c1[nH]c2c(c1Cc1ccccc1)C(=O)CC(c1ccccc1)C2 (stereo not drawn) | 13µM* | x | x | -6% | x | x
O=C(CCn1c(=O)c2cccn2c2cccnc21)NCc1ccc(Cl)cc1 | 21% | x | x | -3% | x | x
CCc1nc2ccc(C(=O)Nc3cc(-c4ccccc4)ccc3OC)cn2c1N(C)CCC(C)C | -81% | i | -55% | x | -1 | x
CC(C)c1onc(C(=O)Nc2cccc(Cl)c2)c1[N+](=O)[O-] | 10µM* | i | -5% | -16% | 0 | 2%
CCCC(=O)Nc1nc(-c2ccccc2)ns1 | 16µM* | i | -24% | 8% | -2 | 16%
COc1ccc(Br)cc1/C=C/C(=O)c1ccc(NC(C)=O)cc1 | 18µM* | i | -8% | -8% | -1 | 20%
c1ccc(N2CCN(c3nc4ccccc4n4cnnc34)CC2)cc1 | 35µM* | i | 5% | -14% | 1 | 18%
Cc1sc2ncnc(N(C)CCc3ccccn3)c2c1C | 16% | i | -11% | -4% | 0 | 0%
Cc1ccc(Cn2c(C)c(C(=O)NCc3ccc4c(c3)OCO4)sc2=O)cc1 | 25µM* | i | -2% | x | -8 | x
Cc1[nH]n(-c2ccc([N+](=O)[O-])cc2)c(=O)c1C=NCCN1CCN(C(=O)c2ccc(Br)cc2)CC1 | -32% | -102%* | -26% | -20% | -1 | -6%
O=C(COC(=O)/C=C/c1ccco1)NCc1ccccc1 | 4%[9.22 µM] | i | 1% | -10% | 2 | 0%
O=C(Nc1nc(COc2ccccc2)cs1)c1ccccc1F | 0% | i | -5% | 3% | -4 | 16µM*
Nc1cccc2c1C(=O)N(Cc1cccc(Cl)c1)C2=O | 20µM* | i | u | 429% | 0 | 0%[9.22 µM]
O=C1NN=C(c2ccc(Cl)cc2)CC1c1cccc(Br)c1 (stereo not drawn) | 13µM* | i | u | -6% | 0 | -4%
CN(CC(=O)Nc1ccccc1Cl)C(=O)c1cc2c(s1)CCCCC2 | -3% | i | -3% | x | -11 | x
O=[N+]([O-])c1cccc(S(=O)(=O)NCC2CC3CCC2C3)c1 (stereo not drawn) | 11µM* | i | 15% | u | -3 | 0%
O=C(O)c1cn(C2CC2)c2cc(N3CCNCC3)c(F)cc2c1=O | x | x | x | -3%[29.3 µM] | x | x
CCc1nnc(NC(=O)CN2CCC(O)(c3ccccc3OC)CC2)s1 | -21% | i | -1% | -3% | -2 | -4%
CC(C)NC(=O)CSc1cn(CC(=O)N2CCCCCC2)c2ccccc12 | -10% | x | x | -5% | x | x
CN1CC(O)C2=CC(=O)C(=O)C=C21 (stereo not drawn) | x | x | x | -15% | x | x
O=C(O)CCC(=O)Nc1ccc(NC(=O)c2ccc(Cl)cc2Cl)c(Cl)c1 | -12% | i | -2% | -5% | -135* | -2%
COc1ccccc1/C=C/c1nc(C#N)c(NCc2ccccc2)o1 | u | x | x | 461% | x | x
O=C(Nc1ccon1)Nc1cccc(Cl)c1Cl | 13µM* | i | 1% | -17% | -1 | 1%
CN1CCN(c2nc3cc(C(F)(F)F)ccc3n3cccc23)CC1 | -7% | i | -3% | x | 0 | 18µM*
O=C(NC(=S)Nc1ccc(N2CCOCC2)cc1)c1cccc(Cl)c1 | 16µM* | i | 0% | -11% | -5 | 2%
